# Results as given in PubChem BioAssay (Tox21).
# Where “and” joins values, the source holds several entries; their conditions need not be identical. Equal entries are not always repeated. A structure can be active in one record and inactive in another. Calls of active or inactive are those of the source. Where a call stands in place of a potency, no number is given. Unless noted, the call rests on the fitted dose curve; in most records, active means well fitted curve in the direction sought with a large enough effect in the repeat runs; inconclusive means weak or mixed curves; inactive means no such curve, though single readings can be large; an effect the other way counts as inactive or inconclusive.
# Assays:
# [1] = qHTS assay to identify small molecule antagonists of the thyroid receptor (TR) signaling pathway (AID 743065); further: nearly all actives have a fitted effect of over 55% in size; further: potency means the concentration at half of the fitted maximal effect
# Summary of the method: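 GH3.TRE-Luc rat pituitary cells carrying two TR response elements driving luciferase were plated for 4 h, given compound plus 1 nM T3 (final), and incubated 23.5 h at 37 C. ONE-Glo luminescence measured reporter inhibition; CellTiter-Fluor fluorescence tracked cytotoxicity.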
# [2] = system: thyroid hormone receptor (rat, GH3 cells); experiment: qHTS assay to identify small molecule agonists of the thyroid receptor (TR) signaling pathway (AID 743066; calls by dose curve)
# [3] = molecular target: Estrogen receptor (Homo sapiens) (UniProt P03372); experiment: qHTS assay to identify small molecule antagonists of the estrogen receptor alpha (ER-alpha) signaling pathway (AID 743069; active means well fitted curve in the direction sought with a large enough effect in the signal ratio in the repeat runs, not every such curve was filed as active; inconclusive means weak or mixed curves, or effect the other way; inactive means no such curve, though single readings can be large or run the other way; the % refers to the signal ratio; further: potency means the concentration at half of the fitted maximal effect)
# Sequence of Estrogen receptor (Homo sapiens) (P03372 whole entry, looked up): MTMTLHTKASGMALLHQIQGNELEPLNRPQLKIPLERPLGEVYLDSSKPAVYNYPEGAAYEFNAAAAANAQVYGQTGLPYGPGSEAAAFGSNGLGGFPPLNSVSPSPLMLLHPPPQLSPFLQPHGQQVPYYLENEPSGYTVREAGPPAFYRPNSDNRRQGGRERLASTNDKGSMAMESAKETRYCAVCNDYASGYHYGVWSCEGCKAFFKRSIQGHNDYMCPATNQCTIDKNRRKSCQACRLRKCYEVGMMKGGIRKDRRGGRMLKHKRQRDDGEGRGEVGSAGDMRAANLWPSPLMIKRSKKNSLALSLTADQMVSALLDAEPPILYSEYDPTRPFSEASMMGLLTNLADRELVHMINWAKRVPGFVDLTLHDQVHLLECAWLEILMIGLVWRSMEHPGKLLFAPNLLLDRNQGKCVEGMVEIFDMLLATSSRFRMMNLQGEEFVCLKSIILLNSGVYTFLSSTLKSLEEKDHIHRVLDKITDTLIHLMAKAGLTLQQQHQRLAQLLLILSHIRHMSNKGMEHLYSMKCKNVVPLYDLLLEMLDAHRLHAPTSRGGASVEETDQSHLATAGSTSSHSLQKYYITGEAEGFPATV
# Summary of the method: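 A 17beta-estradiol challenge was applied right after compound transfer to ER-alpha-UAS-bla HEK293 cells previously kept in charcoal-stripped serum. Plates stood 18 hr at 37C and 5% CO2; fluorescence was read following 2 hr FRET substrate loading at room temperature.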
# [4] = qHTS assay to identify small molecule antagonists of the estrogen receptor alpha (ER-alpha) signaling pathway - cell viability counter screen (AID 743074; calls by dose curve;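 further: HEK293 cells carrying ER-alpha-UAS-bla reporter stimulated with 17beta-estradiol; nearly all actives have a fitted effect of over 45% in size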; further: potency means the concentration at half of the fitted maximal effect)
# [5] = molecular target: Estrogen receptor (Homo sapiens) (UniProt P03372); experiment: qHTS assay to identify small molecule agonists of the estrogen receptor alpha (ER-alpha) signaling pathway (AID 743075; calls by dose curve;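 further: HEK293 GripTite cells with ER-alpha and UAS-driven beta-lactamase reporter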)
# [6] = molecular target: Estrogen receptor (Homo sapiens) (UniProt P03372); experiment: qHTS assay to identify small molecule agonists of the estrogen receptor alpha (ER-alpha) signaling pathway using the BG1 cell line (AID 743079); further: nearly all actives have a fitted effect of over 20% in size; further: potency means the concentration at half of the fitted maximal effect
# [7] = qHTS assay to identify small molecule antagonists of the estrogen receptor alpha (ER-alpha) signaling pathway using the BG1 cell line - cell viability counter screen (AID 743081);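 further: compound given together with 17beta-estradiol as the ER stimulus; series mostly up to about 70 µM; nearly all actives have a fitted effect of over 45% in size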
# [8] = molecular target: Aromatase (Homo sapiens) (UniProt P11511); experiment: qHTS assay to identify aromatase inhibitors (AID 743083); further: nearly all actives have a fitted effect of over 55% in size; further: potency means the concentration at half of the fitted maximal effect
# Sequence of Aromatase (Homo sapiens) (P11511 whole entry, looked up): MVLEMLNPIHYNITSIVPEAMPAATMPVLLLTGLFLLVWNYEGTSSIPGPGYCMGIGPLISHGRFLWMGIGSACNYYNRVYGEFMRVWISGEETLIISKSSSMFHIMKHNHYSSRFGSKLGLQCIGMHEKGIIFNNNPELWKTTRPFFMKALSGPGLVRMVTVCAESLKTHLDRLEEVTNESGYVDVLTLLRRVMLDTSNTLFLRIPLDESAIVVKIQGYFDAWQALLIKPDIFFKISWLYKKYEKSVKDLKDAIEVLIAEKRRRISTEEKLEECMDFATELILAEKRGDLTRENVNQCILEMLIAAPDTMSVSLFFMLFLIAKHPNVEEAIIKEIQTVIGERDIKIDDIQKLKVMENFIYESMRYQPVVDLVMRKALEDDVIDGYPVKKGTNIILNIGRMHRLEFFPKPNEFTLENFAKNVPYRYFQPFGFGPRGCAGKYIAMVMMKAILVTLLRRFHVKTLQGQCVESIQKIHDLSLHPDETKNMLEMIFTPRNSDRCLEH
# [9] = qHTS assay to identify aromatase inhibitors - cell viability counter screen (AID 743084);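 further: cells stimulated with testosterone during compound exposure; nearly all actives have a fitted effect of over 55% in size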; further: potency means the concentration at half of the fitted maximal effect
# [10] = molecular target: Aryl hydrocarbon receptor (Homo sapiens) (UniProt P35869); experiment: qHTS assay to identify small molecule that activate the aryl hydrocarbon receptor (AhR) signaling pathway (AID 743085);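 further: HG2L7.5c1 human HepG2 liver cells with stably integrated DRE-driven firefly reporter; series mostly up to about 70 µM; nearly all actives have a fitted effect of over 15% in size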
# Sequence of Aryl hydrocarbon receptor (Homo sapiens) (P35869 whole entry, looked up): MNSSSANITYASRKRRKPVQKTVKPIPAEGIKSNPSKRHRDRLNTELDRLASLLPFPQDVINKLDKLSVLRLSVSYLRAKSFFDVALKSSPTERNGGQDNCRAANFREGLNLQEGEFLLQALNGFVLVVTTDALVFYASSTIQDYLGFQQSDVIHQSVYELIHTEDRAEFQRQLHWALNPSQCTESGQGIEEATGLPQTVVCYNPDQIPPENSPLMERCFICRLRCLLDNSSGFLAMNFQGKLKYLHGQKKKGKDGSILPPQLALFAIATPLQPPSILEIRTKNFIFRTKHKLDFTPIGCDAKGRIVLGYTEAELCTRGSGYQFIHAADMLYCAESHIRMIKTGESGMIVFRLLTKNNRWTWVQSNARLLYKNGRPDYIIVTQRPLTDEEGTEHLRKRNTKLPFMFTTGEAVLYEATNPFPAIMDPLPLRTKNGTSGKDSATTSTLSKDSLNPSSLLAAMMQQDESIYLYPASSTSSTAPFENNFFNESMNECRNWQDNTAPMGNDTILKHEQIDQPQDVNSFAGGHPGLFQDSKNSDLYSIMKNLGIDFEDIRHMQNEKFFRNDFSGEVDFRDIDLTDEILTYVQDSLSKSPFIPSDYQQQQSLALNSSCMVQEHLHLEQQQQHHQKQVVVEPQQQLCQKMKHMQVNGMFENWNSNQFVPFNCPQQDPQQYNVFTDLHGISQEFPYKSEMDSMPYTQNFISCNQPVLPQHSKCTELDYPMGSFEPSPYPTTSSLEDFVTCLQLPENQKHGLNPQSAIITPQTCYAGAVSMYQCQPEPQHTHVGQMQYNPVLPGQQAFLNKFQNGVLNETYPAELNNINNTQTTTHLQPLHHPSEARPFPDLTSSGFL
# Summary of the method: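 Reporter assay in engineered HepG2 line HG2L7.5c1, whose plasmid carries twenty dioxin responsive elements upstream of firefly luciferase. Treatment lasted 24 h at 37C; ONE-Glo luminescence gauged induction.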
# [11] = qHTS assay to identify small molecule that activate the aryl hydrocarbon receptor (AhR) signaling pathway - cell viability counter screen (AID 743086);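 further: HepG2 liver cells carrying the AhR DRE luciferase reporter; series mostly up to about 70 µM; nearly all actives have a fitted effect of over 45% in size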
# Summary of the method: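 HepG2-AhR-luc (HG2L7.5c1) cells, 4000/well, were preincubated 5 h at 37C, exposed to compound in qHTS format for 24 hr at 37C, then given CellTiter-Fluor for 30 min; viability was read as fluorescence in the reporter wells.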
# [12] = molecular target: Peroxisome proliferator-activated receptor gamma (Homo sapiens) (UniProt P37231); experiment: qHTS assay to identify small molecule agonists of the peroxisome proliferator-activated receptor gamma (PPARg) signaling pathway (AID 743094; active means well fitted activation curve with a large enough effect in the signal ratio in the repeat runs, not every such curve was filed as active; inconclusive means weak or mixed curves, or effect the other way; inactive means no such curve, though single readings can be large or run the other way; the % refers to the signal ratio)
# Sequence of Peroxisome proliferator-activated receptor gamma (Homo sapiens) (P37231 whole entry, looked up): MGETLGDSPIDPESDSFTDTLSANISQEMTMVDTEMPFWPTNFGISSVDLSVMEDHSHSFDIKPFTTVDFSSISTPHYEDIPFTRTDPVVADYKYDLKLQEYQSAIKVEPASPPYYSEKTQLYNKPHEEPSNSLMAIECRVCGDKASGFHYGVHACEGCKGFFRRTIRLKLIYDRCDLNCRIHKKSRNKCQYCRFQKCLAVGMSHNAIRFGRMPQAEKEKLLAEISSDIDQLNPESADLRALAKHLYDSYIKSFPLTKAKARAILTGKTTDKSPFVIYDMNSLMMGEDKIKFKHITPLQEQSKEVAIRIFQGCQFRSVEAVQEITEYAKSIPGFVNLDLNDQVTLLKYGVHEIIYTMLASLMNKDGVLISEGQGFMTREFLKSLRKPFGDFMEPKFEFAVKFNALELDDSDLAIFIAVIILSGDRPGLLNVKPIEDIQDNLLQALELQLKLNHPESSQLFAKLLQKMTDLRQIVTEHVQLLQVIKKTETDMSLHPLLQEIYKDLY
# Summary of the method: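 Fluorescence-based beta-lactamase readout in HEK293H PPARg UAS-bla cells after 17 h compound exposure (37C) and 1 h B/G FRET substrate incubation at room temperature.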
# [13] = molecular target: Peroxisome proliferator-activated receptor gamma (Homo sapiens) (UniProt P37231); experiment: qHTS assay to identify small molecule antagonists of the peroxisome proliferator-activated receptor gamma (PPARg) signaling pathway (AID 743191; calls by dose curve; further: series mostly up to about 63 µM; nearly all actives have a fitted effect of over 30% in size)
# Summary of the method: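 GeneBLAzer PPARg UAS-bla HEK293H cells carrying a UAS-driven beta-lactamase reporter were plated at 3000 cells/well, preincubated 5 h at 37C, then given compound for 17 h at 37C; LiveBLAzer B/G FRET substrate was read after 1 h at room temperature.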
# [14] = qHTS assay to identify small molecule antagonists of the peroxisome proliferator-activated receptor gamma (PPARg) signaling pathway - cell viability counter screen (AID 743194); further: nearly all actives have a fitted effect of over 55% in size
# Summary of the method: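 PPARg-UAS-bla HEK293H cells were plated, rested 5 h at 37 C, then treated with compounds plus rosiglitazone (50 nM final) for 17 h at 37 C; viability was then read by CellTiter-Glo luminescence after 30 min at room temperature.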
# [15] = qHTS assay for small molecule agonists of the antioxidant response element (ARE) signaling pathway (AID 743202; active means well fitted activation curve with a large enough effect in the signal ratio in the repeat runs, not every such curve was filed as active; inconclusive means weak or mixed curves, or effect the other way; inactive means no such curve, though single readings can be large or run the other way; the % refers to the signal ratio; further: potency means the concentration at half of the fitted maximal effect)
# Summary of the method: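 Following a 16 h, 37 C exposure of reporter HepG2 cells (ARE-driven beta-lactamase, 2,000 cells/well) to compounds, FRET substrate was applied for 2 h at room temperature and fluorescence intensity recorded.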
# [16] = qHTS assay for small molecule activators of the heat shock response signaling pathway - cell viability counter screen (AID 743209); further: nearly all actives have a fitted effect of over 50% in size; further: potency means the concentration at half of the fitted maximal effect
# Summary of the method: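 To flag cytotoxic compounds, HSE-bla HeLa cells plated at 1500 cells/well were dosed for 5 h at 37 C, followed by the reporter FRET read and then CellTiter-Glo, with luminescence recorded 30 min after reagent addition.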
# [17] = qHTS assay for small molecule activators of the heat shock response signaling pathway (AID 743210; active means well fitted activation curve with a large enough effect in the signal ratio in the repeat runs, with a control signal flat, not every such curve was filed as active; inconclusive means weak or mixed curves; the % refers to the signal ratio; further: potency means the concentration at half of the fitted maximal effect; on activation: series mostly up to about 63 µM)
# Summary of the method: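 Heat shock element–beta-lactamase HeLa reporter cells; qHTS with compounds for 5 h at 37 C; detection by FRET substrate fluorescence after 2.5 h at RT.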
# [18] = qHTS assay for small molecule agonists of the antioxidant response element (ARE) signaling pathway - cell viability counter screen (AID 743203; calls by dose curve; further: nearly all actives have a fitted effect of over 55% in size; further: potency means the concentration at half of the fitted maximal effect)
# Summary of the method: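 Parallel cytotoxicity read-out for the ARE-bla screen: HepG2 reporter cells, 16 hrs with compounds, then CellTiter-Glo luminescence.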
# [19] = qHTS assay to identify small molecule antagonists of the thyroid receptor (TR) signaling pathway - cell viability counter screen (AID 743064); further: nearly all actives have a fitted effect of over 50% in size; further: potency means the concentration at half of the fitted maximal effect
# Summary of the method: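 Same-well viability check: GH3.TRE-Luc cells stimulated with 1 nM T3 alongside test compound for 23.5 h, followed by CellTiter-Fluor fluorescence.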
# [20] = qHTS assay to identify small molecule antagonists of the estrogen receptor alpha (ER-alpha) signaling pathway using the BG1 cell line (AID 743080; calls by dose curve;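 further: BG1 cells stimulated with 17beta-estradiol alongside compound; series mostly up to about 70 µM; nearly all actives have a fitted effect of over 25% in size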)
# Summary of the method: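 After 5 days in phenol-red-free 10% charcoal-stripped FBS medium, BG1-Luc-4E2 cells were seeded, left 24 h at 37 C, co-treated with compounds and 17beta-estradiol for 21.5 h, then assayed for viability and luciferase.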
Compound,Potency [1],Potency [2],Potency [3],Potency [4],Potency [5],Potency [6],Potency [7],Potency [8],Potency [9],Potency [10],Potency [11],Potency [12],Potency [13],Potency [14],Potency [15],Potency [16],Potency [17],Potency [18],Potency [19],Potency [20]
CC(=O)CC(=O)Nc1ccc2[nH]c(=O)[nH]c2c1,inactive,inactive,inactive,inactive,inactive,inactive,inactive,inactive,inactive,inactive,inactive,inactive,inactive,inactive,inactive,inactive,inactive,,,
C[N+]1([O-])CCOCC1,inactive,inactive,,inactive,,,inactive,inactive,inactive,inactive,inactive,inactive,inactive,inactive,inactive,inactive,inactive,inactive,,
CCC[C@H](N[C@@H](C)C(=O)N1[C@H](C(=O)O)C[C@@H]2CCCC[C@@H]21)C(=O)OCC,inactive,inactive,inactive,inactive,inactive,inactive,,inactive,inactive,inactive,inactive,inactive,,inactive,inactive,inactive,inactive,inactive,,
CCc1cc(C(C)(C)C)c(O)c(C(C)(C)C)c1,,inactive,,inactive,,,inactive,inactive,inactive,inactive,inactive,inactive,,inactive,inactive,inactive,inactive,inactive,,
N[C@@H]1CONC1=O,,,,,,,inactive,inactive,inactive,inactive,inactive,,,inactive,inactive,inactive,inactive,,,
CC(C)(C)c1ccccc1,,,,inactive,,,inactive,,,,,,,,inactive,inactive,inactive,inactive,inactive,
Oc1c(Cl)cc(Cl)cc1Sc1cc(Cl)cc(Cl)c1O,8.63 µM (active) [middle of 4 runs],inactive,6.93 µM [inconclusive] (active) and 1.77 µM [inconclusive] (active),21.9 µM (active) and 44.4 µM (active) and 27.5 µM (active),inactive,,inactive,21.1 µM (active) and 15.4 µM (active) and 17.5 µM (active),,inactive,inactive,,,,,43.8 µM (active) and 49 µM (active) and inactive,inactive,,,
O=Cc1ccc(Cl)cc1,inactive,inactive,,inactive,,,inactive,inactive,inactive,,inactive,inactive,inactive,inactive,inactive,inactive,inactive,inactive,,
CCN(CC)c1ccc2c(C)cc(=O)oc2c1,,inactive,,49.4 µM (active) and inactive,,inactive,,inactive,,,,,,inactive,,inactive,31.1 µM (active),inactive,,inactive
O=C1CC2(CCCC2)CC(=O)N1CCCCN1CCN(c2ncccn2)CC1,,inactive,,inactive,,,inactive,,,,inactive,,,inactive,27.3 µM (active),inactive,inactive,inactive,inactive,
OCCN1CCNCC1,,,inactive,,inactive,inactive,inactive,inactive,inactive,inactive,inactive,inactive,inactive,inactive,inactive,inactive,inactive,inactive,inactive,inactive
O=C1OC2(c3ccc(O)cc3Oc3cc(O)ccc32)c2ccccc21,inactive,inactive,,inactive,inactive,inactive and 23.7 µM (active),,inactive,,inactive,,,,inactive,,inactive,,,,
CC1COc2c(N3CCN(C)CC3)c(F)cc3c(=O)c(C(=O)O)cn1c23 (stereo not drawn),inactive,inactive,,inactive,,,inactive,inactive,inactive,inactive,inactive,inactive,,inactive,inactive,inactive,inactive,inactive,,
Nc1cc(S(=O)(=O)O)cc2cc(S(=O)(=O)O)cc(O)c12,,,,inactive,,,inactive,inactive,inactive,inactive,inactive,inactive,,inactive,inactive,inactive,,,inactive,
CCN(CC)C(=S)SSC(=S)N(CC)CC,,,,inactive and 39.8 µM (active),inactive,,inactive,168 nM (active) and 68.6 nM (active) and 55.8 nM (active),86.3 nM (active) and 44.3 nM (active),inactive,,,,inactive,77 nM (active) and inactive,inactive,,27.9 µM (active) and inactive,34.2 µM (active),
